Drawing on PubChem BioAssay AID485346 (Sanford-Burnham Center for Chemical Genomics, 2010), this text covers inhibition for 54 molecules.

SMILES strings stand for the structures. Screen size: about 330,000 compounds; about 10,000 (3%) were called active. This is one part of a sample in which actives are shown more often than they occur. A number with no mark means an inactive call.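 Rule for the calls: active = inhibition of at least 50% at 8 µM in the primary screen; inactive = the rest.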

The target of the test is Protein Mdm4 (Homo sapiens) + E3 ubiquitin-protein ligase Mdm2 (Homo sapiens) (UniProt O15151+Q00987). The test can be described thus: disruptors of Mdm2/MdmX RING complex – cell-based, luminescence, split luciferase, SaOS-2, uHTS, primary screen (AID 485346). The note with it: SaOS-2 split-luciferase Mdm2/MdmX complementation, at 8 µM, hits give high values.
Chain of Protein Mdm4 (Homo sapiens) + E3 ubiquitin-protein ligase Mdm2 (Homo sapiens) (O15151 whole entry, looked up): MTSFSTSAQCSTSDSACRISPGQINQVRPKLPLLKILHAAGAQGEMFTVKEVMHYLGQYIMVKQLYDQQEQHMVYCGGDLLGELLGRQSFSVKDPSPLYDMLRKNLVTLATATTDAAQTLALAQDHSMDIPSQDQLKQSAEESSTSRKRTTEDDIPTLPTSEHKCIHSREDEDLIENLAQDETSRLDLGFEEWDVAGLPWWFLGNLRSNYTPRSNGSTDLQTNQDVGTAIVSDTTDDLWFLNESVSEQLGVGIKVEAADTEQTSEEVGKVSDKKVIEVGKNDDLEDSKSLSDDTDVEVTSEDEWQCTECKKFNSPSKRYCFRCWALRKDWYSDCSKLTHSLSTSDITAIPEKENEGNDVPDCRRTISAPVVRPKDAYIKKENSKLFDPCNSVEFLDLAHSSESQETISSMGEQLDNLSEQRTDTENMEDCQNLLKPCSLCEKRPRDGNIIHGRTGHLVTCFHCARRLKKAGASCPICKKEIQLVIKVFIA
Chain of Protein Mdm4 (Homo sapiens) + E3 ubiquitin-protein ligase Mdm2 (Homo sapiens) (Q00987 whole entry, looked up): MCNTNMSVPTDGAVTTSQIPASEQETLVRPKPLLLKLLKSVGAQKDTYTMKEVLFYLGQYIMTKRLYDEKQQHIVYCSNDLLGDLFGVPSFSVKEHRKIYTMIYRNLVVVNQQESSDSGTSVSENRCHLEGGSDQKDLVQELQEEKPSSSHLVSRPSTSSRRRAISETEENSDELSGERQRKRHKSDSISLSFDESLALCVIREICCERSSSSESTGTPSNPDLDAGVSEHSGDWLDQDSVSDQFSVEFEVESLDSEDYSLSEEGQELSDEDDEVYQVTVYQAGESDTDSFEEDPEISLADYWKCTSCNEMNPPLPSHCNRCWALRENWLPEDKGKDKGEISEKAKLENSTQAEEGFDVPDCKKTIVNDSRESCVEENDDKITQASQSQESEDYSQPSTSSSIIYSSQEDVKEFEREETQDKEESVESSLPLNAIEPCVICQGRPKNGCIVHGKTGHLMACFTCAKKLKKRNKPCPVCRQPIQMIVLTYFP
One may read the inhibition as the change of the read-out against control, counted positive when it falls. Take `Cc1ccc(Nc2nc(CSc3nnc(-c4ccncc4)n3-c3ccccc3C)cs2)cc1`: the inhibition is 38.1%.

For `COc1cccc2[nH]c(C(=O)NCCc3ccccc3)cc12`, the inhibition is -35.8%.

`O=C(CSc1ncn[nH]1)N/N=C/c1ccc(F)cc1`: the inhibition was 1.12%.

For the molecule `CCOC(=O)Cn1nnnc1C`, the inhibition is 15.3%.

Consider `CCO[C@H]1OC(C(=O)O)=C[C@@H](C2CCCCC2)[C@@H]1CCCO`, for which the inhibition is -5.58%.

Turning to `Cc1cc(C)c2nc(-c3cccnc3)cc(C(=O)Nc3ccc(S(=O)(=O)Nc4onc(C)c4C)cc3)c2c1`, the inhibition was -28.5%.

On to `COc1ccc(-c2cn3ccc(C)cc3n2)cc1`, for which the inhibition was 33.6%.

In the case of `Cc1sc2nc(CC(N)=O)[nH]c(=O)c2c1-c1ccccc1`, the inhibition was -7.25%.

In the case of `O=C(Nc1cc(C(F)(F)F)ccc1Cl)C(=O)N1CCCCC1`, the inhibition is 4.88%.

As for `CCCCn1c(N)c(N(CCC(C)C)C(=O)COC(=O)c2ccc(CC)cc2)c(=O)[nH]c1=O`, the inhibition was 5.72%.

Turning to `CC[C@]1(C(=O)OC)[C@H]2C(=O)N(Cc3ccccc3)C(=O)[C@H]2[C@H]2CN=C(SCc3ccc(Cl)cc3)N21`, the inhibition is 99.6% (active).

Consider `COCCCNC(=S)N(CCN(C)C)Cc1cc2cc3c(cc2[nH]c1=O)OCCO3`, for which the inhibition was -4.07%.

In the case of `O=C(C1CCC(=O)N(C2CC2)C1)N1CCN(c2ccc(Cl)cc2)CC1` (centres undefined), the inhibition was -4.59%.

`COc1ccc(C2(CNC(=O)Cc3ccc(OC)c(OC)c3)CCCC2)cc1`: the inhibition is 10.1%.

With `COCCCNc1nc2c(-c3cccc(C)c3)nnn2c2ccc(Cl)cc12`, the inhibition was 55.3% (active).

Turning to `Clc1ccc(C2[C@H]3CN(CC4CCCCC4)[C@H](c4ccccc4)C34CC2(c2cccnc2)C4)cn1` (some centres undefined), the inhibition was -0.579%.

As for `O=C(Cn1nnc(-c2ccccc2)n1)N/N=C/c1ccc(-c2ccc(Cl)cc2)o1`, the inhibition was 69.4% (active).

Consider `Cc1ccc2[nH]c3c(=O)n(CC(=O)NCCc4ccc(Cl)cc4)ncc3c2c1`, for which the inhibition was -13.8%.

Regarding `CCCC[C@@H]1CN=C(N)N1CCc1cc(C(F)(F)F)cc(C(F)(F)F)c1`, the inhibition was 68.1% (active).

Regarding `Cc1cccc(C)c1NC(=O)CSc1ccc([N+](=O)[O-])cn1`, the inhibition is 7.43%.

As for `CC(OC(=O)CNC(=O)c1ccc(Cl)c([N+](=O)[O-])c1)C(=O)NCc1ccco1` (centres undefined), the inhibition was 27.3%.

Regarding `Cc1ccc2c(N)c(C(=O)c3ccccc3)sc2n1`, the inhibition was 20.5%.

As for `Cc1[nH]c(C)c(S(=O)(=O)N2CCC(C)CC2)c1C(=O)N1CCCC1`, the inhibition was -8.55%.

With `O=C(NC1CCCC1)C1CCN(C(=O)Nc2cccc(Cl)c2)CC1`, the inhibition was -30.9%.

On to `CCCCC1(C(=O)OCC)NC(c2ccc(O)cc2)C2C(=O)N(c3ccccc3)C(=O)C21` (centres undefined), for which the inhibition was 4.63%.

With `COc1ccc(CCNC(=S)N2CCN(S(=O)(=O)c3ccc(F)cc3)CC2)cc1`, the inhibition was 27.9%.

With `O=[N+]([O-])c1ccccc1S(=O)(=O)Nc1cccc2cccnc12`, the inhibition is 94.5% (active).

Take `CCOC(=O)c1cnn(Cc2ccccc2Cl)c1N`: the inhibition is -23.4%.

Take `O=C(Cc1ccc(-c2ccccc2)cc1)NC(c1ccccc1)c1ccccc1`: the inhibition is 6.83%.

As for `COc1ccc(NC(=O)CCCC2CCCCC2)c(OC)c1`, the inhibition is -13.7%.

Take `CCN(CC)CCC(c1cc(OC)c(OC)c(OC)c1)c1c(OC)cc(OC)c2c(-c3ccccc3)cc(=O)oc12` (centres undefined): the inhibition was 62.7% (active).

In the case of `CCCCc1nc2ccccc2c(=O)n1NC(=O)c1c(O)c2cccc3c2n(c1=O)CC3`, the inhibition was 27%.

Turning to `COc1ccc(N2CCN(C(=O)CNS(=O)(=O)c3ccc(C)c(C)c3)CC2)cc1`, the inhibition is -7.3%.

Consider `Cc1cc2oc3ccc(NCCC4CCCN4C)cc3c(=O)c2cc1C` (centres undefined), for which the inhibition is 90% (active).

Take `COc1cccc(N(C(=O)C2COc3ccccc3O2)C(C(=O)NC2CCCCC2)c2ccc(O)cc2)c1` (centres undefined): the inhibition is 5.54%.

As to `COc1ccc(NC(=O)c2cc(-c3cc(OC)c(OC)c(OC)c3)nc3ccccc23)c(OC)c1`, the inhibition was 61.6% (active).

Take `CCSc1nsc(NC(=O)Nc2cccc(C(C)=O)c2)n1`: the inhibition was 62.3% (active).

As to `COCc1[nH]nc2c1C(C1C=CCCC1)C(C#N)=C(N)O2` (centres undefined), the inhibition was 23.8%.

Turning to `c1ccc(C2CCC(N3CCC(N4CCCCC4)CC3)CC2)cc1` (centres undefined), the inhibition was 91.3% (active).

For `Brc1ccc(C2=CC(c3ccco3)n3ncnc3N2)cc1` (centres undefined), the inhibition was 11.6%.

Turning to `Cc1occc1-c1nnc(SCC(=O)NC2(C#N)CCCC2)n1C`, the inhibition was 22.7%.

On to `CCOC(=O)C(C(=O)OCC)C(C#N)c1ccccc1` (centres undefined), for which the inhibition was -30.8%.

For the molecule `CCN(Cc1ccncc1)C(=O)CCc1ccccc1`, the inhibition was 16.5%.

Take `COc1ccc(CNC2CCCCC2)cc1`: the inhibition was 7.1%.

Turning to `CC(C)NC(=O)N1CCN(c2ccncc2S(=O)(=O)N2CCCCC2)CC1`, the inhibition was 14.5%.

Take `Cc1cc(C(=O)NNC(=O)c2ccccc2O)c(C)o1`: the inhibition was 30%.

In the case of `CCOc1ccc(C(=O)Nc2ccc(CN3CCOCC3)cc2)cc1Cl`, the inhibition is -7.17%.

With `O=C(Nc1ccc(Br)cc1)c1cccc(NC(=O)C2C3CC4OC(=O)C2C4C3)c1` (centres undefined), the inhibition is 8.16%.

As to `Cc1cccc(OCC(O)CN2CCN(S(=O)(=O)c3ccc(C)cc3C)CC2)c1` (centres undefined), the inhibition was -4.83%.

Turning to `C=CC1=C(C(=O)O)N2C(=O)[C@@H](NC(=O)/C(=N\OCC(=O)O)c3csc(N)n3)[C@H]2SC1`, the inhibition is 16%.

In the case of `c1ccc(C2c3[nH]c4ccccc4c3CCN2Cc2cccn2-c2cccnc2)nc1` (centres undefined), the inhibition was 5.09%.

With `OC(CNCC1CCCO1)Cn1c2ccc(Br)cc2c2cc(Br)ccc21` (centres undefined), the inhibition is 101% (active).

Consider `COC(=O)CCNc1ccc2c(c1)OCCO2`, for which the inhibition was 60.5% (active).

Turning to `N#Cc1c(N)nc2c(c1N)CC(C(F)(F)F)O2` (centres undefined), the inhibition is 9.73%.
